Source: PubChem BioAssay
Six1-Eya2 blk = inhibitors of human Six1/Eya2 interaction; Q15475+O00167; AlphaScreen GST-Six1/His-Eya2 binding, biochemical; hits give low values; activity change, % (no concentration beside the values); 0.56% of 360,000 active; AID 651725; in the data active means activity change below about -65%; inconclusive means mostly about -30% to -63%
Target sequence (O00167 whole entry, looked up): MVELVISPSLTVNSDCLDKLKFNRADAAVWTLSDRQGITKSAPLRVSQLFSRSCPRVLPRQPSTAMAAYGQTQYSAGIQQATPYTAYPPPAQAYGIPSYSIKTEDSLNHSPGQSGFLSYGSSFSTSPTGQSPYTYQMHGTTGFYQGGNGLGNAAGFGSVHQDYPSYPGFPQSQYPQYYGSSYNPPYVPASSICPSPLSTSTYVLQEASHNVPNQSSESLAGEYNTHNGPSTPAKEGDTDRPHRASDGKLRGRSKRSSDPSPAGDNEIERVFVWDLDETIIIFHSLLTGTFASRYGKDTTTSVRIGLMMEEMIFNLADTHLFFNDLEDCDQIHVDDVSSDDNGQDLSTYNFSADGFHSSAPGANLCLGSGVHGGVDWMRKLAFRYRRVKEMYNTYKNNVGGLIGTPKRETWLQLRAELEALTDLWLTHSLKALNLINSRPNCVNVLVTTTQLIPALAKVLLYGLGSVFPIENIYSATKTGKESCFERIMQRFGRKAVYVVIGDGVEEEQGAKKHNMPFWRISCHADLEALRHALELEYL
Target sequence (Q15475 whole entry, looked up): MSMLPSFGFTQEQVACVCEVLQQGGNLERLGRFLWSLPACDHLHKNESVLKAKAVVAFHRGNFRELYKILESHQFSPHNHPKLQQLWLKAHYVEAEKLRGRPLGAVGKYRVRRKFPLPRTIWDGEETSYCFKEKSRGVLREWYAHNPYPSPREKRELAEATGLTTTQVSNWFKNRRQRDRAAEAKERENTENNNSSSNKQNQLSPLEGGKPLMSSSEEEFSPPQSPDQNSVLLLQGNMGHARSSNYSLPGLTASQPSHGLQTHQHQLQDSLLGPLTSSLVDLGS
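Six1/Eya2 binding was read as AlphaScreen signal after compounds were pinned into GST-Six1 plus His-tagged Eya2 (5X stock 250/500 nM) in pH 8.0 Tris/NaCl/TCEP buffer, beads added, then incubated 1 h, 37 C, dark.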
CtBP-E1A blk = blocks the CtBP interaction with E1A; AlphaScreen GST-E1A/His-CtBP binding, 1536-well; hits give low values; activity change, % (test concentration not listed); AID 651724; 0.49% of 340,000 active; in the data active means activity change below about -65%; inconclusive means mostly about -30% to -63%
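Steps: dispense buffer (Tris pH 8.0, NaCl 300 mM, TCEP 1 mM, BSA, Tween 20); add 5X protein mix (GST-E1A, His-CtBP, 125 nM each); pin 23 nL compound; 2 h at 37 °C, dark; add 5X beads (50 ug/mL); 1 h; read.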
IL-1B inflam inh = inhibitors of inflammasome signaling (IL-1 beta secretion); activity change, % at 57.5 µM; THP-1 LPS/ATP IL-1B secretion, AlphaLISA, 16 h; hits give low values; 4.7% of 360,000 active; in the data active means activity change below about -50%; inconclusive means mostly about -30% to -49%
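Secreted IL-1B measured by AlphaLISA bead assay after 16 h compound exposure of THP-1 cells; compounds (final up to 57.5 uM) added 1 h before LPS (250 ng/mL) and ATP (1.25 mM) stimulation; lower signal means less secretion.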
TDP1 inh = TDP1 (human) enzyme inhibition | Q9NUW8 | recombinant TDP1, AlphaScreen DNA substrate cleavage | Potency, µM (doses to about 130 µM), without a hit: at the top dose activity change, negative = inhibition, hits mostly inhibitors | 0.28% of 350,000 active; further: potency means the concentration at half of the fitted maximal effect; nearly all actives have a fitted effect of over 40% in size
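Recombinant human Tdp1 (E. coli-expressed, 1 nM final) preincubated with compounds 15 min at room temperature, then 5'-biotin/3'-phosphotyrosine-FITC DNA substrate (15 nM final) added for 5 min. AlphaScreen beads (10 ug/ml final) added 10 min; cleavage lowers signal.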
DT40 TDP1 CPT = growth inhibition of DT40 Tdp1-/-;hTDP1 cells with camptothecin (screen for TDP1 inhibitors). Potency, µM (doses to about 46.2 µM), for inactives: top-dose activity change, negative = growth inhibition, hits mostly inhibitors. 12% of 420,000 active. chicken DT40 Tdp1-/-;hTDP1 cells + 20 nM CPT, ATP luminescence, 48 h. AID 686979; further: potency means the concentration at half of the fitted maximal effect; nearly all actives have a fitted effect of over 55% in size
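Cell growth measured by CellTiter-Glo luminescence after a minimum 48 h, 37 C compound exposure with 20 nM CPT in Tdp1-knockout DT40 cells stably expressing hTDP1, seeded 400/well; qHTS titration format.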
DT40 TDP1 no CPT = qHTS for Inhibitors of human tyrosyl-DNA phosphodiesterase 1 (TDP1): qHTS in cells in absence of CPT; Potency, µM (highest dose often 46.2 µM), for inactives: at the highest dose activity change, negative = growth inhibition, usual class: inhibitors; 15% of 420,000 active; DT40 Tdp1-/- hTDP1 cells, no CPT, ATP luminescence, 48 h; further: potency means the concentration at half of the fitted maximal effect; nearly all actives have a fitted effect of over 55% in size
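Seeded 400 DT40-hTDP1 cells/well (vehicle DMSO, no 20 nM CPT); pinned compounds; ≥48 hr at 37 °C; CellTiter-Glo luminescence as viability measure.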
* marks the source's active call; other numbers are inactive results; ? = inconclusive; / = not tested or not shown; [ ] = dose if it differs, or a comment. Hits are enriched below; roughly 18% of the tested compounds scored in any of these assays. Unless noted, the call rests on the fitted dose curve; in most records, active means well fitted curve in the direction sought with a large enough effect; inconclusive means small, poorly fitted or top-dose-only effect, or another doubt; inactive means no such curve, though single readings can be large; an effect the other way counts as inactive or inconclusive. On the % scale 0 is the no-effect control and ±100 the full control effect.

SMILES	Six1-Eya2 blk	CtBP-E1A blk	IL-1B inflam inh	TDP1 inh	DT40 TDP1 CPT	DT40 TDP1 no CPT
CCOc1ccc(NC(=O)c2cc(F)c(F)cc2Cl)cc1OCC	-5.9	-97.1*	16.7	1.6%	6.1%	-4.4%
Cn1c(-c2ccc3c(c2)OCO3)cnc1NCc1ccc(Cl)cc1	-2.9	-3.0	0.0	9.5%	?	18.4µM*
Cc1c(Cl)cccc1N=C1SCCN1C(=O)CN1C(=O)NC2(CCCC2)C1=O	-11.4	3.5	-14.4	-7.4%	?	18.4µM*
CN(CC(=O)NC(=O)NCc1ccco1)CC(=O)Nc1ccccc1Cl	-5.7	2.0	13.1	0.0%	5.3%	20.5%
CCc1ccc(C(=O)COC(=O)CNC(=O)COc2ccccc2)cc1	6.5	-22.2	-4.7	-0.1%	15.1%	-3.9%
CCc1nnc2n1N=C(c1ccc(-c3cc(Cl)ccc3Cl)o1)CS2	-4.5	-3.5	0.0	3.7%	-25.6%	?
Cc1cc(F)ccc1S(=O)(=O)Nc1ccc2c(c1)CCCN2C(=O)c1cccs1	/	/	/	3.8%	20.6µM*	23.1µM*
Cc1cc(C(=O)N2CCN(c3ccccc3Cl)CC2)c(C)o1	10.1	14.9	?	5.1%	20.6µM*	11.6µM*
COc1cc2c(cc1OC)C(COc1cccc(C(F)(F)F)c1)NCC2 (centres undefined)	-2.2	-7.2	-8.1	3.6%	20.6µM*	?
S=C(Nc1ccc(Cl)cc1)NC1CC2CCCC(C1)N2C1CCCC1 (centres undefined)	-4.9	-2.3	-23.3	4.0%	?	?
COc1cnc(-c2ccccn2)nc1Oc1ccccc1	?	-66.6*	14.9	3.8%	0.461µM*	0.461µM*
COc1cc(OC)c(OC)cc1/C=C/C(=O)c1ccc(NS(=O)(=O)c2ccc(C)cc2)cc1	-0.8	0.7	-59.9*	4.3%	?	?
COc1ccc(-n2nc(C(=O)NCC(=O)NCCC3=CCCCC3)c3ccccc3c2=O)c(OC)c1	2.5	-0.8	26.6	-6.4%	3.6%	-17.1%
Cc1cc([N+](=O)[O-])nn1CC(=O)NCCCn1ccnc1	7.0	1.5	19.8	0.0%	3.8%	-2.8%
Cc1cccc(-c2noc(-c3ccccc3OCC(=O)Nc3ccccc3[N+](=O)[O-])n2)c1	/	/	/	14.3%	?	16.4µM*
C=CCC[C@@H](Cc1ccc(F)cc1)C(=O)OC[C@H](Cc1c[nH]c2ccccc12)NC(=O)[C@@H](CC=C)CC(=O)N[C@H](CO)Cc1ccccc1	1.1	-6.7	-7.7	1.5%	?	?
COc1ccc2ccccc2c1/C=N/NC(=O)c1nnn(-c2nonc2N)c1C(C)C	-19.5	-26.1	-1.7	6.9%	-28.4%	?
CCC1S/C(=C(\C#N)C(=O)NCc2ccco2)N(c2ccc(Br)cc2)C1=O (centres undefined)	-10.4	-0.7	19.5	-1.0%	?	-18.2%
c1ccc(-c2csc3ncnc(Sc4nnnn4-c4ccccc4)c23)cc1	/	/	/	/	?	10µM*
COc1ccc2nc(-c3ccccc3)cc(C(=O)OCC(=O)N3CCCCC3)c2c1	41.5	18.9	-0.1	44.7µM*	?	?
CC(C)CC(=O)Nc1cccc(-c2cn3cccnc3n2)c1	/	/	/	-3.3%	-10.3%	-27.3%
COc1ccc(NC(=O)/C(C#N)=C/C=C/c2ccco2)cc1	-5.4	-2.7	-67.0*	2.3%	8.2µM*	9.2µM*
Cc1cccc(CC(C)NC(=O)c2cc(COc3ccc(C)c(C)c3)on2)n1 (centres undefined)	-5.0	14.3	?	0.2%	20.6µM*	20.6µM*
NS(=O)(=O)c1cccc(C(=O)NC2CCSc3ccccc32)c1 (centres undefined)	4.2	8.8	-0.7	/	9.2%	-10.5%
CCCCNC(=O)C1(C)CCC(=O)N1c1cc(C(C)(C)C)nn1C (centres undefined)	1.3	7.2	5.4	/	-1.9%	4.9%
SMILES	Six1-Eya2 blk	CtBP-E1A blk	IL-1B inflam inh	TDP1 inh	DT40 TDP1 CPT	DT40 TDP1 no CPT
CCOC(=O)c1c(C)n(C)c2cc(OCCN(CC)CC)ccc12	-10.5	-9.2	-55.1*	5.4%	0.9%	-0.2%
O=c1cc(Nc2ccc3c(c2)OCO3)[nH]c(=O)n1-c1ccc(Br)cc1	-11.4	-16.3	19.9	1.7%	?	23.1µM*
CC1CN(S(=O)(=O)c2cc(C(=O)N(CCc3ccccc3)Cc3ccccc3)ccc2Cl)CC(C)O1 (centres undefined)	-7.3	4.8	-4.0	1.9%	11.6µM*	10.3µM*
S=C(N/N=C/c1ccc2ncccc2c1)Nc1ccccc1	-11.9	/	-11.3	10.3%	23.1µM*	20.6µM*
Cn1c(SCc2ccccc2)nnc1-c1c[nH]c2ccccc12	0.0	-3.9	-16.6	9.8%	?	?
COC(=O)c1ccc(Cn2c(=O)cc(C)c3c(C)nn(C)c32)cc1	/	/	/	-3.2%	10.3µM*	16.4µM*
COc1ccc(-c2c[n+]3c(n2-c2c(C)n(C)n(-c4ccccc4)c2=O)CCCCC3)cc1	16.1	0.0	15.4	-7.7%	-13.6%	?
Cc1cc(NC(=O)CN2C(=O)S/C(=C\c3ccccc3)C2=O)no1	0.3	1.1	-4.9	-3.0%	-12.2%	-8.1%
CCOC(=O)CNS(=O)(=O)c1cc(-c2n[nH]c(=O)c3ccccc23)ccc1C	-3.1	-3.4	/	0.0%	?	-15.0%
CCc1ccc(NC(=O)CN2CCCN(Cc3cccc(Cl)c3)S2(=O)=O)cc1	/	/	/	0.0%	?	-21.4%
COC(=O)c1ccc(C(=O)OC)c(NC(=O)COC(=O)c2ccccc2OC)c1	-9.2	-3.0	14.3	5.5%	-7.3%	-28.5%
COc1ccc(C(=O)c2ccc(N(C)C)cc2)c(OC)c1	-3.9	-3.4	-8.7	4.4%	3.16µM*	2.82µM*
COc1cc(/C=N/NC(=O)c2cc(-c3ccco3)nc3ccccc23)cc(OC)c1O	-17.0	-22.3	28.8	2.9%	10.3µM*	?
CCOc1ccccc1NC(=O)NC(=O)N(C)S(C)(=O)=O	13.3	/	20.2	2.5%	-9.5%	-0.1%
COC(=O)C1=CN(c2ccc(OC)cc2OC)C(N)=C(C#N)C1c1ccccc1F (centres undefined)	-4.2	4.9	64.0	/	0.82µM*	0.581µM*
CCC(CC)c1nnc(NC(=O)c2nc3nc(C)cc(C)n3n2)s1	1.7	-7.7	-0.2	5.1%	-8.5%	-3.2%
CCOc1cccc(CN2CCCC(C(=O)c3cc(Cl)ccc3OC)C2)c1O (centres undefined)	-12.5	-27.2	-54.7*	5.1%	?	?
O=C(N/N=C/c1c[nH]c2ccccc12)C1CC(=O)N(c2ccccc2)C1 (centres undefined)	-10.8	-8.2	0.0	2.5%	?	2.1%
CC1(C)CN(CCc2ccccc2)C(=O)[C@H]1CC(=O)Nc1ccccc1	5.4	-15.6	3.1	/	-23.8%	-9.5%
